Among all 360,000 compounds or so, about 810 (0.23%) were called active. What follows is part of a selection rich in actives, with near analogues and random picks from the rest. Values without a mark were called inactive. Cut-off read from the data, not from the text of the source: active = potentiation above about 50%; inconclusive = mostly about 30% to 49%; inactive = weaker than that.

D(2) dopamine receptor (Homo sapiens), sequence (P14416 whole entry, looked up): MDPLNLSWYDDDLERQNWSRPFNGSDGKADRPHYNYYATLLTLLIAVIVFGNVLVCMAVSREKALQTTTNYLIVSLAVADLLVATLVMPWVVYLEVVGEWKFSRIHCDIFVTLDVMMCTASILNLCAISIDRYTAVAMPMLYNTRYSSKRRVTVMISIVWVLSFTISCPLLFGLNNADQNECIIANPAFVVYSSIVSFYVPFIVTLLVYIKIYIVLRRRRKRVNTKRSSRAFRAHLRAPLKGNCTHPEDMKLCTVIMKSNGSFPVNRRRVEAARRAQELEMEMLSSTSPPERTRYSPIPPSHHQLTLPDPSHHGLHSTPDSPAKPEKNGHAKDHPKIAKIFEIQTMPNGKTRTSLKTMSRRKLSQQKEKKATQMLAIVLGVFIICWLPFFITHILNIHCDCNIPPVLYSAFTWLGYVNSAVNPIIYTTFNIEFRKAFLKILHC

This assay has as its target D(2) dopamine receptor (Homo sapiens) (UniProt P14416). Put plainly: Beta-Arrestin HTS for Positive Allosteric Modulators of the Human D2 Dopamine Receptor: Potentiators. The note with it: DiscoveRx D2 beta-arrestin cells, luminescence, 90 min; hits give high values; 100% = 57 uM dopamine signal. The source says: There is great interest in identifying small molecule ligands for G-protein coupled receptors (GPCRs) as nearly 50% of all FDA-approved drugs target these important receptor proteins. […] Amongst the dopamine receptors (DARs), the D2 is arguably one of the most validated drug targets in neurology and psychiatry. For instance, all receptor-based antiparkinsonian drugs primarily work via stimulating the D2 DAR, whereas all FDA-approved antipsychotic agents are antagonists of this receptor. The D2 DAR is also therapeutically targeted in other disorders such as restless legs syndrome, tardive dyskinesia, Tourette's syndrome, and hyperprolactinemia.
To this end, a miniaturized qHTS screen was developed to be screened against the Molecular Libraries Small Molecule Repository (MLSMR). This assay seeks to identify potentiators against the D2 DAR.
NIH Molecular Libraries Probe Production Network [MLPCN]
NIH Chemical Genomics Center [NCGC]
PI Name: David Sibley, National Institutes of Neurological Disorders and Stroke
DiscoveRx D2 cells were thawed from frozen stock and seeded at 2,100 cells/ 3 uL/well media (DiscoveRx Plating Reagent 2) with MultiDrop Combi dispenser (Thermo Scientific, Logan, UT) onto white tissue culture treated 1536-well Aurora plates (Brooks Automation, Chelmsford, MA) and allowed to attach overnight at 37 deg C, 5% CO2. Next, 23 nL/well of compound solutions in DMSO were added with a pintool transfer (Kalypsis, San Diego, CA). As the positive control, 1 uL/well dopamine (EC100, 57 uM final concentration) diluted in buffer (HBSS + 10 mM HEPES + SMB + 0.1 %Tween-20) was dispensed to 1 column of each plate. EC20 (Dopamine at 50 nM final concentration) was dispensed to the rest of the plate except columns 1 &2 which were used as negative control (EC=0, buffer only), 1 uL/well as well. The cells were stimulated by compounds and dopamine for 90 minutes at 37 deg C, 5% CO2, after which 1.5 uL/well of DiscoveRx detection reagent was added with BioRAPTR FRD dispenser. The detection reagent was prepared by mixing of Galacton Star Substrate, Emerald II solution and PathHunter buffer (supplied by the assay kit) together at 1:5:19 proportion accordingly just prior to dispensing. The plates were incubated at ambient temperature for 1 hour and then the luminescent signal was read on ViewLux plate reader (PerkinElmer, Waltham, MA).
On to `O=C(CCc1ccccc1)Nc1ccc(NC(=O)C2CCCCC2)nc1`, for which the potentiation is -8.09%.
Next, `O=S(=O)(Cc1cc(Cl)nc(-c2cccnc2)n1)c1ccccc1`: 11.9%; `Cc1ccc(NC(=O)CS(=O)CC(=O)N(c2ccccc2)C(C)C(=O)NC2CCCC2)cc1` (stereo not drawn): -14.4%.
To `Cc1ccc(NC(=O)COC(=O)CN2CCCCCC2=O)c(C)c1` belongs -1.65%.
To `Cn1c(=NC(=O)c2ccc3c(c2)OCCO3)sc2cc(S(C)(=O)=O)ccc21` belongs -10.1%; to `COc1ccc(C(=O)O/N=C(\N)Cc2ccc(Cl)cc2Cl)cc1OC`, 94.6% (active).
As to `COc1cccc(-c2cnc(OC(C)(C)C)nc2OC(C)(C)C)c1`, the potentiation was -5.2%.
Next, `COC(=O)[C@H]1C[C@H](OC(=O)NCc2ccccc2)[C@@]2(O)CN(S(=O)(=O)c3ccc(C)cc3)CC2[C@H]1C(=O)OC` (stereo partly drawn): -0.0644%; `C[C@@H](NC(=O)[C@@H]1Cc2ccccc2CN1)C(=O)NC1CCCC1`: -3.01%; `CC(C)CCNC(=O)c1cccnc1Sc1ccccc1`: -21.6%.
Next, `COC(=O)c1cccnc1NC(=S)NC(C)C`: 2.31%; `O=C(Nc1ccc2cn[nH]c2c1)c1ccc(S(=O)(=O)N2CCOCC2)cc1`: -3.76%; `CCCCC(=O)N1CC2(C)CN(C(=O)CCCC)CC(C)(C1)C2=O`: 12.6%.
Next, `COc1ccc(CN(C(=O)CSc2nnc(-c3ccc(OC)c(OC)c3)o2)c2ccc(F)cc2)cc1`: -14.5%; `CC(C)(C)S(=O)N1Cc2cc(C(=O)NCCCN3CCOCC3)nc(-c3cccc(-c4cc5ccccc5o4)c3)c2[C@H]1CCO` (stereo partly drawn): -2.56%.
With `CNC(=O)/C(C#N)=C/c1c(F)cccc1Cl`, the potentiation was 21.1%.
As for `S=C(Nc1cccc(Cl)c1)Nc1ccc2cn[nH]c2c1`, the potentiation is 60.4% (active).
Next, `CCC(C)CCN1CCN=C1N(C)C` (stereo not drawn): -8.79%.
To `COc1ccccc1C(=O)Nc1ccc(OCc2nnc3c4ccccc4c(C)nn23)cc1` belongs 9.9%; to `CC1(C)CCSC(/C=C/c2ccccc2)=N1`, -38.8%.
Next, `COc1cccc(N2CC(C(=O)NCc3n[nH]c(=O)c4ccccc34)CC2=O)c1` (stereo not drawn): -3.09%; `CC(OC(=O)c1ccccc1NCCO)C(=O)Nc1ccnn1C(C)C` (stereo not drawn): -3.07%; `O=C(COc1ccc(/C=N/NC(=O)c2ccc(O)cc2)cc1)Nc1ccc([N+](=O)[O-])cc1`: -4.2%.
Regarding `NC(N)=Nc1nc(-c2ccccc2)c2cc(Cl)ccc2n1`, the potentiation was -62.5%.
To `O=C(O)CCCC(=O)Nc1ccccc1-n1ccnc1` belongs -9.58%; to `CC1=C(C(=O)N(C(C)C)C(C)C)CC(CC(=O)NCC2CCCCC2)C(=O)N1Cc1ccccc1` (stereo not drawn), 1.77%.
Next, `CC(C)(C)S(=O)(=O)c1ccccc1-c1noc(-c2ccccc2)c1C(N)=O`: -4.58%; `CS(=O)(=O)c1sc(C(=O)NC(=S)Nc2ccc(OC(F)(F)F)cc2)c2c1C=CCC2`: -5.92%; `CCc1ccnc(NC(=O)Nc2ccc(OCc3ccccc3)cc2)c1`: -1.75%.
To `CC(C)c1ccc(NC(=O)COC(=O)c2ccc(CN3CCCC3=O)cc2)cc1` belongs 0.762%; to `CN1OC[C@@H]2CN(C(=O)C(C)(C)C)[C@H](c3ccc(-n4ccnc4)cc3)C[C@@H]21`, -5.65%.
For the compound `O=C1C=C(c2cccc(Br)c2)C[C@@H](c2ccc(F)cc2)C1`, the potentiation was -7.26%.
To `Cc1occc(=O)c1OCc1c(Cl)cccc1Cl` belongs -9.29%; to `Cc1coc2c(O)cc3c(c12)OC1(N2CCCCC2)C(=O)NCCCC31` (stereo not drawn), 70.8% (active).
Next, `CCN(c1cccc(C)c1)S(=O)(=O)c1ccc(-c2coc(C)n2)cc1`: -22%.
To `Cc1ccc(S(=O)(=O)N2CCOCC2)cc1C(=O)NC(=S)N(Cc1ccccc1)C(C)C` belongs 10.6%; to `COC(=O)CNC(=O)c1ccccc1[N+](=O)[O-]`, -2.49%.
For the compound `CN1CCC2(CC1)NC(=O)NC2=O`, the potentiation is 11.5%.
To `CCCC(=O)N1CCC1(C)C(=O)NCc1ccc(C(C)C)cc1` (stereo not drawn) belongs -0.154%; to `Cc1ccc(S(=O)(=O)n2cccc2CO)cc1`, -0.194%.
To `Cc1c(C=O)c2ccccn2c1C(=O)c1ccncc1` belongs 13.6%.
Next, `CC(=O)Nc1ccc(S(=O)(=O)Oc2ccc(/C=N/N=C3/NC(=O)C(CC(=O)O)S3)cc2)cc1` (stereo not drawn): 1.2%; `CCCc1cc(=O)[nH]c2nnc(SCC(=O)Nc3nnc(SCC)s3)n12`: -13.8%; `COc1cccc2oc(CCc3ccccc3)cc(=O)c12`: -6.37%.
As to `CC1(C)CC(=O)C=C(NCCN2CCNCC2)C1`, the potentiation was -7.29%.
To `Nc1nc(SCC(=O)NCCN2CCOCC2)nc2sc3c(c12)CCC3` belongs -8.51%.
Next, `COc1ccc(C(=O)n2nc(-c3ccc(Cl)cc3)nc2N)cc1OC`: -7.87%; `CN(C)S(=O)(=O)c1ccc(N2CCCC2)c(C(=O)NCc2ccccc2)c1`: -8.01%.
Next, `O=C(CCSc1ccccc1)NCCSc1ccccn1`: -0.984%.
In the case of `CCC(C)NC(=O)C1CCCN(C(=O)NC2CCCCC2)C1` (stereo not drawn), the potentiation is 2.71%.
With `CC(=O)CC[C@@H](C)O[C@@H]1OC(C)[C@H](O)CC1O` (stereo partly drawn), the potentiation was -9.1%.
Next, `CCN(CC)S(=O)(=O)c1ccc(-c2cn3ccc(C)cc3n2)cc1`: 56% (active); `O=C(CCC(=O)N1CCN(S(=O)(=O)c2ccc(Cl)cc2)CC1)NCc1cccc(C(F)(F)F)c1`: -1.2%; `Cc1ccc(S(=O)(=O)N2CCN(C(=O)c3cc(S(=O)(=O)N4CCOCC4)ccc3F)CC2)cc1`: 0.45%.
As for `CCOc1ccc(N2C(=O)CC(N(CCc3ccc(OC)c(OC)c3)C(=S)Nc3ccccc3)C2=O)cc1` (stereo not drawn), the potentiation is -3.21%.
To `COCCn1c(=NC(=O)c2ccccc2[N+](=O)[O-])sc2cc(S(C)(=O)=O)ccc21` belongs 74.4% (active); to `CCc1nc2ccc(C(=O)N(C)CCN(C)C)cn2c1N(CC)CCOC`, -8.24%.
In the case of `COc1ccc(/C=C(\NC(=O)c2ccc(OCC(C)C)cc2)C(=O)OCc2ccco2)cc1`, the potentiation is -7.94%.

These data come from PubChem BioAssay AID624464 (National Center for Advancing Translational Sciences (NCATS), 2012).
